Compound activity from PubChem BioAssay.
VHR inh abs = DUSP3 (human) phosphatase inhibition | recombinant VHR phosphatase, pNPP absorbance | inhibition, % at 13.3 µM | 0.52% of 290,000 active | AID 1654; in the data active means inhibition above about 50%
Autofluor counter = compound fluorescence in toxin protease inhibitor counterscreen | compound autofluorescence counterscreen, microsphere flow cytometry; active compounds read high | fluorescence intensity (no concentration beside the values) | 3.1% of 360,000 active; in the data active means fluorescence intensity above about 16000; inconclusive means no clear call, values can overlap the other calls
BoNT-F LC inh = BoNT F light chain protease inhibition | inhibition, % at 10 µM | Multiplex microsphere protease cleavage assay, flow cytometry | AID 588497 | 0.22% of 360,000 active; in the data active means inhibition above about 35%, passing the limit was not always enough; inconclusive means no clear call, values can overlap the other calls
BoNT-A LC inh2 = blocks Botulinum neurotoxin A light chain protease. multiplex microsphere protease substrate cleavage, flow cytometry. inhibition, % at 10 µM. 0.17% of 360,000 active. AID 588499
MazF activator = increases E. coli MazEF RNase cleavage of RNA. P0AE70. FAM/BHQ RNA-DNA oligo cleavage fluorescence, 5 h. activation, % at 20 µM. 0.32% of 350,000 active; in the data active means activation above about 50%
Anthrax LF inh2 = blocks Bacillus anthracis lethal factor protease | multiplex microsphere protease cleavage assay, LF | inhibition, % at 10 µM | 0.12% of 360,000 active | P15917
Target sequence (P15917 whole entry, looked up): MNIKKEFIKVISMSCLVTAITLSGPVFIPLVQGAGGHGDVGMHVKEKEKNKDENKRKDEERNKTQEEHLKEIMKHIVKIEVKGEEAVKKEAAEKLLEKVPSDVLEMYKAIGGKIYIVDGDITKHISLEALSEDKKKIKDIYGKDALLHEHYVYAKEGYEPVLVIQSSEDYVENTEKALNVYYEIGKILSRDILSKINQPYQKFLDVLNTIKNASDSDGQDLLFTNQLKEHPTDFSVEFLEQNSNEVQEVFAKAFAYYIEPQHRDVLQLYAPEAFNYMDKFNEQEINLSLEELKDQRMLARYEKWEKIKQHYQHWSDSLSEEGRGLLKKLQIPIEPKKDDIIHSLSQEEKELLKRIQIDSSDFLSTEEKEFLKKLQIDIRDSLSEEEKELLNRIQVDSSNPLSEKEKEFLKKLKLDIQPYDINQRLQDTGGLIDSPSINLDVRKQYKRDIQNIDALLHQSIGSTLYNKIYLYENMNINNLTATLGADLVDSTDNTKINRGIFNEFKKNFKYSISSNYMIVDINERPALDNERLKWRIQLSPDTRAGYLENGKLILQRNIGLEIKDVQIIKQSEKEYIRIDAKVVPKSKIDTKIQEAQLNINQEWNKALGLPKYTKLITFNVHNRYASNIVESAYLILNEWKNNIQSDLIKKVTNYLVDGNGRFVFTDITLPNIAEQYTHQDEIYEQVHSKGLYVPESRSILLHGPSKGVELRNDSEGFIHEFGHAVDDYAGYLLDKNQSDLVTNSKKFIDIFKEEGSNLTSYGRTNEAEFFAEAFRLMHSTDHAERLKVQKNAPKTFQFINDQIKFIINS
Large screens that a line does not name were inactive. This is a sample that favours compounds with a hit; in the whole collection about 4% have one here. Unless noted, no stated cut-off is given here; in the data, active means inhibition above about 30%; inconclusive means no clear call, values can overlap the other calls; inactive means below that.

COc1cccc(OC)c1C(=O)NC(=S)Nc1cccc(NC(=O)c2ccco2)c1	MazF activator 75
COc1ccc2ccc(O)c(CN3CCN(S(=O)(=O)c4cccc(C(F)(F)F)c4)CC3)c2c1	none (no result: VHR inh abs)
CCC[C@@H](CN1CCC[C@H]1CN1C(N)=NC[C@H]1CC(C)C)N1C[C@@H]([C@H](C)CC)N(CCCC2CCCC2)C1=N	none (no result: VHR inh abs)
CCOC(=O)c1sc(NS(=O)(=O)c2ccccc2Cl)nc1C	Autofluor counter 26130
CCOC(=O)CNC(=O)CSP(=S)(OCC)OCC	none
CCOc1ccc(NC(=O)/C=C/c2ccccc2)c([N+](=O)[O-])c1	none
O=C(NCc1ccccn1)c1cc(S(=O)(=O)N2CCN(c3ccccc3)CC2)ccc1Cl	Autofluor counter 22854, BoNT-A LC inh2 inconclusive
O=C(Nc1ccn(Cc2c(F)c(F)c(F)c(F)c2F)n1)c1ccc(COc2ccccc2Cl)cc1	VHR inh abs 52, Autofluor counter 25404
C#CCn1c(=NC(=O)c2sc3ccccc3c2Cl)sc2cc(S(N)(=O)=O)ccc21	MazF activator 63
O=C(COC(=O)C1CC(=O)N(Cc2ccco2)C1)Nc1ccc(F)cc1F (stereo not given)	none (no result: VHR inh abs)
COc1ccc(-n2c(CNC(=O)c3ccc(S(=O)(=O)N4CCCC4)cc3)n[nH]c2=S)cc1	none
O=C(/C=C/c1ccc([N+](=O)[O-])cc1)Nc1cccnc1	none
CN(CCOc1ccc(Cl)cc1)C(=O)c1cccc(S(=O)(=O)N2CCN(Cc3ccccc3)CC2)c1	none (no result: VHR inh abs)
CCOC(=O)CNC(=O)CNC(=O)c1ccc(OCC(C)C)cc1	VHR inh abs 53
CCCCOC(=O)Nc1cccc(C(C)=O)c1	Autofluor counter 16653
O=C(/C=C/c1ccco1)NC(=S)Nc1ccccc1N1CCCC1	VHR inh abs 56
CCOc1ccc(Cc2nnc(SCC(N)=O)n2C)cc1	Autofluor counter 21499
O=C1CCCCN1CCC(=O)N1CCCC(Nc2ccc(F)c(F)c2)C1 (stereo not given)	none
COC(=O)c1ccc(N2CCC(C)CC2)c(N)c1	Autofluor counter 22414
O=C(Cc1c(Cl)cccc1Cl)OCC(=O)N1CCOCC1	none (no result: VHR inh abs)
COc1ccc(N2CC(C(=O)Nc3ccc(S(=O)(=O)N4CCCCC4)cc3)CC2=O)cc1 (stereo not given)	none
Cc1ccc(S(=O)(=O)NCC(=O)N2CCCC2)cc1	Autofluor counter 16845, BoNT-A LC inh2 inconclusive
CCOc1cccc(-c2nnc(SCC(=O)Nc3cc(OC)cc(OC)c3)n2N)c1	Autofluor counter 22656, BoNT-A LC inh2 inconclusive
C[C@@H]1ON(C)[C@H]2C[C@H]3c4[nH]c5ccc(-c6ccc7c(c6)OCO7)cc5c4CCN3C(=O)[C@@H]12	none (no result: VHR inh abs)
CCOc1cccc(N2C(=O)CC(N3CCN(c4ccc(S(=O)(=O)CC)cc4)CC3)C2=O)c1 (stereo not given)	Autofluor counter 22715
COc1ccc(-n2c(C(C)n3nc(C)c([N+](=O)[O-])c3C)n[nH]c2=S)cc1 (stereo not given)	none
CCOc1ccc(/C=C/C(=O)Nc2ccc(OC)cc2[N+](=O)[O-])cc1	MazF activator 237
COc1ccc(OC)c(/C=C2\SC(=S)N(Cc3cccnc3)C2=O)c1	BoNT-A LC inh2 42
Cc1ccc(Cl)cc1N(CC(=O)NCc1ccc2c(c1)OCO2)S(C)(=O)=O	none
O=c1c2ccccc2c(C=Nc2ccccc2O)c(O)n1-c1nccs1	MazF activator 278
COc1ccc(C(=O)CSc2n[nH]c(=O)n2Cc2ccco2)cc1	none
O=C1COc2ccc(C(=O)CSc3nnc(NCc4ccccc4)s3)cc2N1	none
CCCS(=O)(=O)N1CCN(C(=O)COc2ccc(-c3ccccc3)cc2)CC1	none
COCc1nnc(NC(=O)CCSc2ccccc2)s1	Autofluor counter 20338, BoNT-A LC inh2 inconclusive
CN(Cc1ccccc1)C(CNS(=O)(=O)c1ccccc1)c1ccccc1 (stereo not given)	none (no result: VHR inh abs)
CC(C)Cc1nc2oc3c(N4CCN(CCO)CC4)ncnc3c2c2c1CCCC2	none
COc1cccc(-c2cc(C(=O)Nc3cccc(O)c3)no2)c1	Autofluor counter 24356
CCOC(=O)Cn1cnc2c(nnn2-c2cccc(Cl)c2)c1=O	none
COc1ccc(CCNc2cc(C)[nH]c(=O)c2)cc1OC	VHR inh abs 60
CC(CCc1ccccc1)NC(=O)CCNC(=O)c1ccccc1Cl (stereo not given)	none (no result: VHR inh abs, Autofluor counter, BoNT-F LC inh, BoNT-A LC inh2, Anthrax LF inh2)
COc1ccc(NC(=O)COC(=O)CCCc2c[nH]c3ccccc23)cc1	none
CCC1CCCCN1C(=O)CSc1nnc(N)s1 (stereo not given)	none (no result: VHR inh abs)
COc1ccc2c(c1)CCc1c(C(=O)N3CCOCC3)noc1-2	Autofluor counter 18054
O=C(NCc1cccc(C(F)(F)F)c1)C1CCN(c2ncccn2)CC1	Autofluor counter 22251
N#Cc1ccc(CSc2nnc(-c3ccccc3)n2Cc2ccco2)cc1	Autofluor counter 24109, BoNT-A LC inh2 inconclusive
CCCC(=O)NC(Nc1ccc(S(=O)(=O)Nc2cc(C)on2)cc1)(C(=O)OCC)C(F)(F)F (stereo not given)	none
CC(=O)Oc1ccc(/C=N/NS(=O)(=O)c2ccc(C)cc2)c(OC(C)=O)c1	VHR inh abs 54
Cc1ccc2c(c1)c(C1=c3ccccc3=NC1=O)c(O)n2C	none
CCc1nnc(NS(=O)(=O)c2ccc(NCc3cc(Cl)cc(Cl)c3O)cc2)s1	none
Cc1cccc(NC(=O)CSc2nnc(-c3cnccn3)n2Cc2ccco2)c1	Autofluor counter 23296, BoNT-A LC inh2 inconclusive
CC(=O)c1cccc(NC(=O)N2CCCC2C(=O)NCc2ccc(F)cc2)c1 (stereo not given)	none
COc1cccc(NC(=O)Cn2c(SCC(=O)N3CCOCC3)nc3ccccc32)c1	Autofluor counter 16158, BoNT-A LC inh2 inconclusive
c1ccc2c(c1)NC1(CCCCCC1)n1c-2nc2ccccc21	none (no result: Autofluor counter, BoNT-F LC inh, BoNT-A LC inh2, Anthrax LF inh2)
Cc1cc(C)c(NC(=O)CSc2cccc[n+]2[O-])c(C)c1	none (no result: VHR inh abs)
O=C1c2ccccc2C(=O)N1CCc1nc(-c2ccc(Cl)cc2)no1	Autofluor counter 21023
O=C(CCCN1C(=O)C2CC=CCC2C1=O)Nc1ccccc1Cl (stereo not given)	none
O=C(COc1ccc2ccccc2c1Br)N1CCN(c2ccccn2)CC1	Autofluor counter 21691
O=C(c1ccc(Br)o1)N(Cc1ccccc1)Cc1ccccc1	none
CC(C)C(=O)N1CCN(c2ccc([N+](=O)[O-])cc2Cl)CC1	none
COc1ccccc1NC(=O)c1ccc(CN(c2cc(Cl)ccc2C)S(=O)(=O)c2ccccc2)cc1	none
CCCCOc1ccc(/C=C(\C#N)C(=O)NC2CC2)cc1	BoNT-F LC inh 50, Anthrax LF inh2 inconclusive (no result: VHR inh abs)
CC(=O)Nc1nc(-c2ccccc2)nc(-c2ccccc2OC(C)=O)n1	none
Cc1ccc2c(c1)sc1nc(=O)n(-c3ccc(Cl)c(Cl)c3)c(=O)n12	Autofluor counter 22447, BoNT-A LC inh2 inconclusive
CCn1c(=N)c(S(=O)(=O)c2ccccc2)cc2c(=O)n3ccccc3nc21	MazF activator 228
O=C(NCc1ccccc1)Oc1cccc(Cl)c1	Autofluor counter 19856
CCC1(C)COC2(OC1)C(=O)Nc1ccccc12 (stereo not given)	Autofluor counter 20257
